The full list was thinned out, with hits kept by preference.
Pf Dd2 growth – blocks in vitro growth of P. falciparum Dd2; Potency, µM (doses to about 28.9 µM), for the others: at the highest dose activity, negative = inhibition, most hits filed as inhibitors; 120,000 tested, 4.3% active; P. falciparum Dd2 growth, SYBR Green, 72 h; active = well fitted inhibition curve with a large enough effect;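 also: plate controls were DMSO vehicle for no effect and reference drug for full effect; nearly all actives have a fitted effect of over 65% in size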
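Infected erythrocytes (Dd2, 0.3% parasitemia, 2.5% hematocrit final) are added to compound in RPMI-1640/Albumax II medium, grown 72 h at 37C in low oxygen, then lysed with saponin/Triton-X containing SYBR Green and read by fluorescence.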
* hit, by the source's call; i = inactive; ! = not confirmed by another sample; [ ] = dose if it differs, or a comment. Potency is read from the fitted curve at half-maximal effect.

SMILES | Pf Dd2 growth
N#Cc1ccc(C(=O)Nc2ccc3c(c2)N(C2CCCC2)C(=O)c2ccccc2S3)cc1 | 11µM*
O=C(c1ccc(Br)o1)N1CCC(n2cnnc2C2CC2)CC1 | -13%
CCNC(=O)N1Cc2[nH]cnc2C[C@H]1c1nc(-c2ccc(F)c(Cl)c2)no1 | i
COC(=O)[C@@H]1Cc2ncn(Cc3ccc(Cl)cc3)c2CN1S(=O)(=O)c1cccs1 | -26%
COc1ccc2[nH]cc(CCNC(=O)CCC3CCN(C(=O)c4ccccc4)CC3)c2c1 | -29%
Oc1ccccc1-c1nc2cnccn2c1Nc1ccc(Cl)cc1 | 2.5µM*
Cc1cc(C)cc(NC(=O)CSc2nc3c([nH]c4ccccc43)c(=O)n2-c2ccc(F)cc2)c1 | 10µM*
CCN(CC)C(=O)CC[C@H]1CNC(=O)[C@H]2NCC[C@H]2N1C | 18%[44.1 µM]
CCOc1ccc(NC(=O)C(CC)n2c(=O)c(-c3ccccc3NC(C)=O)nc3ccccc32)cc1 (configuration not stated) | -8%
CC(C)NC(=O)CC[C@@H]1CNC(=O)[C@@H]2C[C@H](NC(=S)NCc3ccco3)CN12 | -15%[44.1 µM]
CN1C(=O)[C@H]2CN(Cc3ccco3)C[C@H]2C1=O | 42%
O=S(=O)(NCC1(COc2cnccn2)C[C@@H](O)[C@@H](O)C1)c1ccc(F)cc1 (some centres not stated) | 17%[44.1 µM]
COc1cccc(N2C(=O)NC(=NC3CCCCC3)C23CCN(C(=O)OCc2ccccc2)C3)c1 (configuration not stated) | i
COc1ccc(Cn2ccn(Cc3cccc(C)c3)c(=O)c2=O)cc1 | 34%
FC1CCN(Cc2cn(Cc3ccccc3)nc2-c2cc3ccccc3o2)CC1 | 7.9µM*
Cc1ccc(Nc2nnc(-c3ccc(C)c(S(=O)(=O)N4CCOCC4)c3)c3ccccc23)c(C)c1 | 7.9µM*
O=C1N(Cc2ccccc2)C[C@H]2CN(Cc3cccs3)CCN12 | -28%[44.1 µM]
O=C(CC1CCCCC1)N1CCC(Cc2nc(-c3ccc(F)cc3)no2)CC1 | i
COc1ccccc1NC(=O)N1CCc2cc(OC)c(OC)cc2C1CNC(C)=O (configuration not stated) | 9%
O=C(c1cncnc1)N1C[C@@H](COCC2CC2)[C@H](c2ccncc2)C1 | 21%
Cc1ccncc1C(=O)N1CCC(N2C(=O)C(OCC3CC3)C23CCOCC3)CC1 (configuration not stated) | -20%
CC(=O)N1CC2(CCN(Cc3cccc(C(N)=O)c3)CC2)Cc2ccccc21 | -17%
CN(CCC(O)c1ccccc1)c1nccc(-c2cccnc2)n1 (configuration not stated) | 10µM*
O=C(NC1C[C@H]2CC[C@@H](C1)N2C(=O)CCCc1ccccc1)c1ccc(F)cc1 (some centres not stated) | 8.9µM*
COc1ccc(S(=O)(=O)N2CCc3c(C(=O)Nc4cccc(C)c4)cccc32)cc1 | i
SMILES | Pf Dd2 growth
COc1ccc(-c2cc(C(=O)NCc3ccc(C)cc3)c3cc(C(C)C)ccc3n2)cc1 | 27%
COCC(=O)N[C@H]1C[C@H]2C(=O)NC[C@@H](CCC(=O)N3CCN(c4ccccc4)CC3)N2C1 | 2%
COc1cccc(S(=O)(=O)N2CCCC(Cc3nncn3CC3CC3)C2)c1 (configuration not stated) | -18%
O=C(N[C@H]1CCN2C(=O)N(c3ccccc3)C(=O)[C@@H]2C1)C1CCCC1 | -13%[44.1 µM]
COc1ccccc1-c1ccnc(N[C@H]2CO[C@H]3[C@@H]2OC[C@@H]3NS(=O)(=O)c2cccs2)n1 | -16%
CCn1c(C2CCNCC2)nn(Cc2cnn(-c3ccccc3F)c2)c1=O | 6%
COc1ccc(N2C(=O)C3(CCCCC3)C2C(=O)NCCCN2CCCC2)cc1 (configuration not stated) | 4.5µM*
CCCc1cc(C(=O)N2CC[C@@H]3[C@@H](CCC(=O)N3CC(C)C)C2)ccn1 | -2%
COc1cccc(CN2CCNc3cnc(Nc4ccccc4)cc3C2)c1 | i
CO[C@@H]1CCOC[C@H]1NS(=O)(=O)c1cc(F)ccc1C | 14%
Cc1[nH]ncc1CNC(=O)C1CCN(C(=O)c2ncn3c2COC(c2ccc(F)cc2)C3)CC1 (configuration not stated) | i
O=C(NC1C[C@H]2CC[C@@H](C1)N2C(=O)c1cccc(C(F)(F)F)c1)c1ccncc1 (some centres not stated) | -10%
Cc1nc2ccccc2n1CCc1nc2c3ccccc3nc(SCC(=O)Nc3ccc(Br)cc3F)n2n1 | i
COCCNC(=O)C1(C)CN(C)Cc2ccc(Nc3cccc(OC)c3)nc21 (configuration not stated) | i
COc1ccccc1-c1ccnc(N[C@H]2CO[C@H]3[C@@H]2OC[C@@H]3NS(C)(=O)=O)n1 | 14µM*
O=C1COc2ccc(OCc3cccnc3)nc2CN1Cc1ccccc1F | -9%[44.1 µM]
Cc1cc(C)c(CNC(=O)c2cc(-c3ccccc3F)cc3c2OCCN3C)c(=O)[nH]1 | 6.3µM*
